Screening results as filed in PubChem.
G9a block – inhibitors of human histone lysine methyltransferase G9a | Q96KQ7 | G9a H3K9 monomethylation, AlphaScreen, 2 h | Potency, µM (series often up to 102 µM), inactives show at the highest dose activity, negative = inhibition, actives largely listed as inhibitors | 350,000 tested, 8.8% active; further: on the % scale 0 is the no-effect control and ±100 the full control effect; nearly all actives have a fitted effect of over 75% in size
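Compounds were preincubated with 20 nM G9a for 15 min, after which biotinylated H3K9 peptide (500 nM) and SAM (20 uM) started a 2 h room-temperature reaction. Monomethylated product was quantified by antibody-based AlphaScreen chemiluminescence.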
TDP1 inh – TDP1 (human) enzyme inhibition; Q9NUW8; recombinant TDP1, AlphaScreen DNA substrate cleavage; Potency, µM (doses to about 130 µM), for inactives: top-dose activity change, negative = inhibition, actives largely listed as inhibitors; 350,000 tested, 0.28% active; further: on the % scale 0 is the no-effect control and ±100 the full control effect; nearly all actives have a fitted effect of over 40% in size
Target sequence (Q9NUW8 whole entry, looked up): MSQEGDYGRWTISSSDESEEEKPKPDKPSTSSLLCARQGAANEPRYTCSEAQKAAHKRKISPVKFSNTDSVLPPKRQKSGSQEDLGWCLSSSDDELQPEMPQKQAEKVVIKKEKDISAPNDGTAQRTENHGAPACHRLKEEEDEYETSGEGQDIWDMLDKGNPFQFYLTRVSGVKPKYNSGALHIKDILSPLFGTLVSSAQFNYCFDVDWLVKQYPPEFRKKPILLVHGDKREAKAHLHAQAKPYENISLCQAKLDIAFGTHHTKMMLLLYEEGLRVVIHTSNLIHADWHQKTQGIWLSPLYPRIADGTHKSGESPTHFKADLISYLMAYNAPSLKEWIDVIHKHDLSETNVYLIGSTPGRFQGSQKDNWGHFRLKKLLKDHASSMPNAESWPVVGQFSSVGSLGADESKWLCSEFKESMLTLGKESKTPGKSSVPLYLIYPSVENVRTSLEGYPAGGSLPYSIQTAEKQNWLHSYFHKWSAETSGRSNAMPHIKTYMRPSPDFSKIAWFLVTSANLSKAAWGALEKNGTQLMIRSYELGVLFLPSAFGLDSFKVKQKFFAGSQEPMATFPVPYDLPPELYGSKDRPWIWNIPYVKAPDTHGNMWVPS
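Recombinant human Tdp1 (E. coli-expressed, 1 nM final) preincubated with compounds 15 min at room temperature, then 5'-biotin/3'-phosphotyrosine-FITC DNA substrate (15 nM final) added for 5 min. AlphaScreen beads (10 ug/ml final) added 10 min; cleavage lowers signal.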
BAZ2B inh – BAZ2B (human) inhibition | Q9UIF8 | AlphaScreen BAZ2B-H3K14Ac peptide displacement | Potency, µM (doses to about 114 µM), for the others: at the highest dose activity change, negative = inhibition, most hits filed as inhibitors | 360,000 tested, 4.4% active; further: on the % scale 0 is the no-effect control and ±100 the full control effect; nearly all actives have a fitted effect of over 60% in size
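Compounds, titrated to a top concentration of 110 uM, were incubated 30 min at room temperature with preformed BAZ2B/acetyl-K14 H3 peptide complex (50 nM each). Proximity signal was measured by AlphaScreen after 20 min with beads.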
JMJD2A Tudor inh – JMJD2A Tudor domain (human) inhibition; AlphaScreen JMJD2A-Tudor / H3K4me3 peptide binding; Potency, µM (titrated, usually from 114 µM), without a hit: top-dose activity change, negative = inhibition, hits mostly inhibitors; 390,000 tested, 4.4% active; AID 504339; further: on the % scale 0 is the no-effect control and ±100 the full control effect; nearly all actives have a fitted effect of over 50% in size
HP1b chromo inh – blocks HP1-beta chromodomain binding to methylated histone tails; P83916; AlphaScreen HP1-beta / biotin-H3K9me3 peptide binding; Potency, µM (titrated, usually from 114 µM), for inactives: at the top dose activity change, negative = inhibition, most hits filed as inhibitors; 390,000 tested, 0.56% active; further: nearly all actives have a fitted effect of over 70% in size
Target sequence (P83916 whole entry, looked up): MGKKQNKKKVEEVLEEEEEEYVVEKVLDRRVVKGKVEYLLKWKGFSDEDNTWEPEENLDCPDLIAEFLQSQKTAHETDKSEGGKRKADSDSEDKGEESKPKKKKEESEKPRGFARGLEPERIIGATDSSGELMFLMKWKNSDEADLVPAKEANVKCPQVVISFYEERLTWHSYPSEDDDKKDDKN
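Compound inhibition of the preformed complex between 50 nM HP1-beta and 50 nM biotinylated H3K9me3 peptide was read by AlphaScreen. Buffer was PBS pH 7.4 with 0.01% Tween-20. Incubations ran 30 min at room temperature, with 10 ug/mL donor/acceptor beads.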
Sfp PPTase inh – inhibitors of Bacillus subtilis Sfp phosphopantetheinyl transferase. Q9F4F7. Biochemical Sfp PPTase activity, qHTS. Potency, µM, inactives show largest response in the series, negative = inhibition, actives largely listed as inhibitors. 310,000 tested, 3.5% active. AID 1490;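 further: the enzyme is Sfp with the accession as filed and its product quenches rhodamine fluorescence; 0% = enzyme reaction without inhibitor and -100% = no enzyme wells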
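After 15 min at room temperature with compound, 15 nM Sfp received 5 uM rhodamine-CoA plus 12.5 uM BHQ-2-ybbR (50 mM Hepes pH 7.6, 10 mM MgCl2). Rate came from the fluorescence difference over 30 min, ex 525/em 598 nm.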
* hit, by the source's call; ? = inconclusive; . = not tested or not shown; ! = a repeat was not active; [ ] = remark or other dose. Only some compounds are listed: those with a hit (about 12% of all), similar ones and a draw of the others. The call rests on the fitted dose curve; in most records, active means well fitted curve in the direction sought with a large enough effect; inconclusive means small, poorly fitted or top-dose-only effect, or another doubt; inactive means no such curve, though single readings can be large; an effect the other way counts as inactive or inconclusive. Potency means the concentration at half of the fitted maximal effect.

SMILES	G9a block	TDP1 inh	BAZ2B inh	JMJD2A Tudor inh	HP1b chromo inh	Sfp PPTase inh
Cc1cccc(N2C(=O)/C(=C/c3ccc(N4CCN(C)CC4)o3)C(=O)NC2=S)c1C	44.7µM*	1.3%	-63.4%	?	-32.3%	63.1µM*
N#CC1(c2ccccc2)CCN(C2CC(=O)N(c3ccc(F)cc3)C2=O)CC1 (stereo unspecified)	.	4.8%	-6.0%	-4.9%	37.9%	-5.5%
Cc1c(N=Nc2c(O)n(C)c(=O)n(C)c2=O)c(=O)n(-c2ccccc2)n1C	?	-5.3%	35.5µM*	-30.5%	25.8%	-27.8%
CC(C)(C)NS(=O)(=O)c1ccc(OCC(=O)N2CCN(Cc3ccccc3)CC2)cc1	-24.8%	7.7%	-16.8%	-14.4%	1.4%	14.9%
CCCCNC(=O)n1c(NC(=O)OC)nc2ccccc21	.	11.6%	.	.	.	.
COc1cccc(CN2CCN(C(=O)Cc3ccccc3OC)CC2)c1	.	3.2%	-10.0%	-5.3%	29.7%	8.0%
O=C1NCCOC(=O)[C@@H](Cc2ccc(F)cc2)CC/C=C/C[C@@H]1CC(=O)N(CCO)Cc1ccccc1	.	0.1%	.	-2.9%	14.8%	.
CC([C@H](O)c1ccccc1)N(C)C (stereo partly specified)	?	-7.3%[56.1 µM]	.	.	.	18.4%
CN[C@H](CC(C)C)C(=O)N[C@H]1C(=O)N[C@@H](CC(N)=O)C(=O)N[C@@H]2C(=O)N[C@H]3C(=O)N[C@H](C(=O)N[C@H](C(=O)O)c4cc(O)cc(O)c4-c4cc3ccc4O)[C@H](O)c3ccc(c(Cl)c3)Oc3cc2cc(c3O[C@@H]2O[C@H](CO)[C@@H](O)[C@H](O)[C@@H]2O[C@H]2C[C@](C)(N)[C@H](O)[C@H](C)O2)Oc2ccc(cc2Cl)[C@H]1O	1.5%[59 µM]	.	.	.	.	.
O=C(Cc1ccccc1)Oc1ccc([N+](=O)[O-])cc1	23.4%	7.3%	?	-4.9%	61.9%	21.9%
COc1ccc2c3c([nH]c2c1)C(C)NCC3 (stereo unspecified)	-25.3%[12.7 µM]	10.3%	?	50.1µM*	-12.8%	9.2%
CSc1ccc(CN2CCN(c3ccccc3C)CC2)cc1	12.6µM*	.	?	4.47µM*	-11.9%	-26.6%
CN1C(=O)NC(=O)/C(=C/c2ccc(C(=O)O)cc2)C1=O	-42.0%	.	-16.7%	-11.0%[11.4 µM]	43.1%	44.7µM*
CCN(CC)C(=O)N[C@H]1C=C2c3cccc4[nH]cc(c34)C[C@@H]2N(C)C1	?	16.4%[21 µM]	.	.	.	4.2%
CCOC(=O)c1cn2nc(OP(=S)(OCC)OCC)cc2nc1C	20µM*	2.1%	76.9%	79.3%	121.8%	-14.3%
CCCCOC(C)=O	.	12.7%	.	.	.	.
COc1ccccc1N1CCN(Cc2ccc(Cl)cc2Cl)CC1	22.4µM*	-0.7%	?	22.4µM*	?	?
O=c1[nH]c(N2CCN(Cc3ccc4c(c3)OCO4)CC2)nc2c1CCC2	1.1%[12.7 µM]	2.3%	3.6%	-12.3%	39.8%	24.6%
COc1ccccc1-c1n[nH]c(=S)n1Cc1ccco1	3.55µM*	4.2%	?	.	.	20µM*
COc1c(C(C)(C)C)cc([N+](=O)[O-])c(C)c1[N+](=O)[O-]	.	16.6%	.	.	.	.
CN1C2CCC1CC(OC(c1ccc(F)cc1)c1ccc(F)cc1)C2 (stereo unspecified)	12.0%[59 µM]	4.9%	.	.	.	12.3%
Cc1cc(/C=C2/C(=O)NC(=O)N(Cc3ccco3)C2=O)c(C)n1-c1ccccc1O	.	6.0%	35.5µM*	?	-8.2%	6.0%
CC(=O)Nc1nc(CCl)cs1	20µM*	11.6%	-19.4%	-30.1%	31.9%	-5.7%
N#CC1(c2ccccc2)CCN(C2CC(=O)N(c3ccc4c(c3)OCO4)C2=O)CC1 (stereo unspecified)	22.4µM*	-6.0%	-8.9%	-17.3%	30.0%	?
CN1C(=O)CCS(=O)(=O)[C@@H]1c1ccc(Cl)cc1	4.6%[21.5 µM]	3.0%[56.1 µM]	.	.	.	14.2%
SMILES	G9a block	TDP1 inh	BAZ2B inh	JMJD2A Tudor inh	HP1b chromo inh	Sfp PPTase inh
O=c1n(Cl)c(=O)n(Cl)c(=O)n1Cl	12.6µM*	8.5%	.	.	.	-5.2%
ClC1=C(Cl)C2(Cl)C3C(Cl)C(Cl)CC3C1(Cl)C2(Cl)Cl (stereo unspecified)	.	-6.5%	.	.	.	.
COc1ccc(NC(=S)NC(NC(=O)CF)C(Cl)(Cl)Cl)cc1[N+](=O)[O-] (stereo unspecified)	22.4µM*	7.7%	?	?	?	-8.3%
O=C(Oc1ccc(C(=S)N2CCOCC2)cc1)c1ccc([N+](=O)[O-])cc1[N+](=O)[O-]	44.7µM*	.	-1.3%	?	13.2%	-9.5%
CC1CCCCN1CC(=O)c1ccc2cc[nH]c2c1 (stereo unspecified)	31.6µM*	-1.3%	-9.9%	-28.5%	14.8%	-18.9%
O=C1c2ccccc2-c2cccc3cccc1c23	-34.6%[2.33 µM]	12.4%[56.1 µM]	.	56.2µM*	1.8%	-11.6%
COc1ccc(CNCCc2ccc(Cl)cc2Cl)cc1	25.3%	0.9%	8.9%	-2.1%	21.9%	-1.7%
Cc1cccc(N2C(=O)NC(=O)/C(=C\c3ccc4c(c3)CCCN4Cc3ccccc3)C2=O)c1	?	5.5%	?	-23.7%	14.5%	44.7µM*
CC(C)(C)C(=O)OC[N+](C)(C)CCOC(=O)C(O)(c1ccccc1)C1CCCC1 (stereo unspecified)	6.7%	2.4%	3.7%	-5.2%	-2.0%	9.0%
CN1C(=O)C(Cc2ccc(OCc3ccccc3)cc2)C(=O)N(C)C1=O	79.4µM*	.	-19.9%	-12.4%	45.6%	-26.6%
CCC1CCCCN1CC(=O)c1ccc(OC(F)F)cc1 (stereo unspecified)	14.1µM*	-2.7%	0.5%	-0.7%	53.5%	?
O=C(OC1Cc2c(O)cc(O)cc2OC1c1cc(O)c(O)c(O)c1)c1cc(O)c(O)c(O)c1 (stereo unspecified)	.	.	.	.	.	17.8µM*
Cc1cccc(CN2CCN(Cc3ccc(Cl)cc3)CC2)c1	7.08µM*	-3.5%	31.6µM*	1.12µM*	?	?
CCNN	.	-6.9%	.	.	.	?
FC(F)(F)c1ccccc1CN1CCN(Cc2ccccc2)CC1	3.16µM*	-5.6%	50.1µM*	3.98µM*	?	?
CC(C)(C)OC(=O)c1c(N)n(Cc2ccco2)c2nc3ccccc3nc12	?	5.2%	-0.8%	-8.9%	53.3%	?
N#C/C(=C(/O)c1ccc(S(=O)(=O)N(CCCl)CCCl)cc1)c1nc2ccccc2[nH]1	23.1%[12.7 µM]	.	-11.2%	-16.5%	58.3%	27.3%
CCCCCCNC(=O)N[C@H](Cc1ccc(O)cc1)C(=O)NCCC[C@H]1CN2C(=NC[C@H]2CCC)N1CC1CCC1	0.3%[12.7 µM]	.	79.4µM*	.	.	7.94µM*
